Source: the supplement of paper PMC10849652
Targets with a hit are over-represented here; the source holds about 7,900 in all. About 0.6% of all pairs of compound and target were hits.

Columns and labels:
Assay in all cases: log2 fold change, soluble protein after heating vs DMSO (PISA); higher = thermal stabilisation; K562 cells, 10 uM, 30 min; active = over 0.2 and 3.5 SD of the protein, either way, in both replicates (recomputed)
[1] = compound: NC(=O)Nc1cc(-c2cccc(F)c2)sc1C(=O)N[C@H]1CCCNC1
Outline: (§1)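 K562 cells at 2×10^6 cells/mL were given 10 μM compound for 30 min. Aliquots then went through 3 min of heating across 48°C-58°C, were pooled, and were extracted in PBS with 0.5% NP-40 at 4°C, and the supernatant after 21,000xg for 90 min was quantified by TMTpro 16plex LC-MS/MS with channel sums equalised. Thermal stability relative to control samples, from duplicates, is given as log2 fold change.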

[2] = compound: NC(=O)c1cnc(N[C@@H]2CCCC[C@@H]2N)nc1Nc1cccc(-n2nccn2)c1
Outline: as §1

[3] = compound: NC1(c2ccc(-c3nc4ccn5c(=O)[nH]nc5c4cc3-c3ccccc3)cc2)CCC1
Outline: as §1

[4] = compound: NCC(=O)Nc1ccc(-n2nc(C(F)(F)F)cc2-c2ccc3c(ccc4ccccc43)c2)cc1
Outline: as §1

entinostat = compound: Nc1ccccc1NC(=O)c1ccc(CNC(=O)OCc2cccnc2)cc1 [entinostat]
Outline: as §1

vorinostat = compound: O=C(CCCCCCC(=O)Nc1ccccc1)NO [vorinostat]
Outline: as §1

citarinostat = compound: O=C(CCCCCCNC(=O)c1cnc(N(c2ccccc2)c2ccccc2Cl)nc1)NO [citarinostat]
Outline: as §1

silmitasertib = compound: O=C(O)c1ccc2c(c1)nc(Nc1cccc(Cl)c1)c1ccncc12 [silmitasertib]
Outline: as §1

[5] = compound: O=C1NC(=O)C(c2cnc3ccccn23)=C1c1cn2c3c(cc(F)cc13)CN(C(=O)N1CCCCC1)CC2
Outline: as §1

[6] = compound: c1cc(OCCN2CCCCC2)cc(-c2n[nH]c3ccc(-c4nnc[nH]4)cc23)c1
Outline: as §1

entospletinib = compound: c1cn2cc(-c3ccc4cn[nH]c4c3)nc(Nc3ccc(N4CCOCC4)cc3)c2n1 [entospletinib]
Outline: as §1

Measured: log2 fold change

HIKESHI (UniProt Q53FT3)
inactive: [1] 0 | [2] -0.045 | [3] -0.046 | [4] -0.053 | entinostat -0.003 | vorinostat -0.05 | citarinostat 0.021 | silmitasertib 0.002 | [5] 0.026 | [6] -0.056 | entospletinib 0.088

HEXA (UniProt P06865)
inactive: [1] -0.025 | [2] -0.06 | [3] -0.156 | [4] 0.006 | entinostat -0.028 | vorinostat -0.02 | citarinostat 0.056 | silmitasertib -0.013 | [5] -0.037 | [6] -0.022 | entospletinib 0

HECTD1 (UniProt Q9ULT8)
inactive: [1] -0.036 | [2] -0.087 | [3] -0.017 | [4] -0.01 | entinostat 0.042 | vorinostat 0.06 | citarinostat 0.123 | silmitasertib 0.075 | [5] -0.027 | [6] -0.17 | entospletinib -0.057

FLNA (UniProt P21333)
inactive: [1] -0.069 | [2] -0.069 | [3] -0.093 | [4] -0.072 | entinostat 0.042 | vorinostat 0.061 | citarinostat 0.062 | silmitasertib 0.11 | [5] -0.002 | [6] -0.032 | entospletinib 0.062

GEMIN6 (UniProt Q8WXD5)
Chain of UniProt Q8WXD5 (Q8WXD5 whole entry, looked up): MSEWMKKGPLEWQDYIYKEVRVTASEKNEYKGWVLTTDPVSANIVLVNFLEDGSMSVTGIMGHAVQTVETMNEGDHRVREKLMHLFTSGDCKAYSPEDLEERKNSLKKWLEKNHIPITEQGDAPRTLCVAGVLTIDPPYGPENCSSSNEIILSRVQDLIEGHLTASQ
inactive: [1] 0.066 | [2] 0.015 | [3] -0.108 | [4] 0.099 | entinostat -0.005 | vorinostat -0.04 | citarinostat -0.12 | silmitasertib 0.015 | [5] -0.139 | [6] -0.106 | entospletinib 0.082

HTATIP2 isoform 3 (UniProt Q9BUP3)
inactive: [1] -0.047 | [2] 0.036 | [3] -0.07 | [4] -0.037 | entinostat -0.006 | vorinostat 0.038 | citarinostat 0.05 | silmitasertib 0.01 | [5] -0.066 | [6] -0.045 | entospletinib 0.003

GSK3A (UniProt P49840)
Chain of UniProt P49840 (P49840 whole entry, looked up): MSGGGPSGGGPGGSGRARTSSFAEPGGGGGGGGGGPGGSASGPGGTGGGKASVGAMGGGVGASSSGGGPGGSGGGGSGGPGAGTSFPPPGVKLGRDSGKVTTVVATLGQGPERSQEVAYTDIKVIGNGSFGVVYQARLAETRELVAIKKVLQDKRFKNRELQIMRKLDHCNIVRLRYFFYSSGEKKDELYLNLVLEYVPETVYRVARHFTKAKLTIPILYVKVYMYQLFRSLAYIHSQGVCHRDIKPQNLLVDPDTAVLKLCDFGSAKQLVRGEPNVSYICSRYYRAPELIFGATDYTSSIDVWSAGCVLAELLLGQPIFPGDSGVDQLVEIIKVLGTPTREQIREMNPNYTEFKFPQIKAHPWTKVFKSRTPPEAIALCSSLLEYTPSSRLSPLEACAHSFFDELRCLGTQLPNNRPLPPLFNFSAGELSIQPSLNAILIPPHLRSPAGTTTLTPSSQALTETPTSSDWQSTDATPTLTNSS
inactive: [1] -0.02 | [2] 0.014 | [3] -0.054 | [4] 0.051 | entinostat -0.03 | vorinostat -0.053 | citarinostat 0.015 | silmitasertib -0.004 | [6] 0.193 | entospletinib -0.028
active: [5] 0.454

FDFT1 (UniProt P37268)
Chain of UniProt P37268 (P37268 whole entry, looked up): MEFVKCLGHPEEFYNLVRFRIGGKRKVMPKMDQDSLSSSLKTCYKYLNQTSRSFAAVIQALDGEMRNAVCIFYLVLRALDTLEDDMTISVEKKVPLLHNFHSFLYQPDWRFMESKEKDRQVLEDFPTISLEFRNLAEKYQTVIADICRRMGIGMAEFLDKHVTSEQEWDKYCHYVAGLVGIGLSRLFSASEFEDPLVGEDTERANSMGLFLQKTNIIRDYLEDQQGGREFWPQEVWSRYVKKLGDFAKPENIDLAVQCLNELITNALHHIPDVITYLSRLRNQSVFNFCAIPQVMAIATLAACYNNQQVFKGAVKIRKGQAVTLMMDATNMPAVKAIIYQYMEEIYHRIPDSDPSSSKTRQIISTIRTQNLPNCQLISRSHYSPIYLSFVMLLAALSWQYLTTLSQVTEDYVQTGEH
inactive: [1] 0.044 | [2] 0.064 | [3] -0.042 | [4] 0.035 | entinostat -0.008 | vorinostat -0.018 | citarinostat 0.086 | silmitasertib -0.031 | [5] 0.004 | [6] 0.093 | entospletinib -0.019

GLB1 (UniProt P16278)
inactive: [1] 0.02 | [2] 0.002 | [3] -0.097 | [4] -0.043 | entinostat 0.01 | vorinostat -0.065 | citarinostat 0.005 | silmitasertib 0.021 | [5] -0.003 | [6] -0.044 | entospletinib 0.022

GSTM4 (UniProt Q03013)
Chain of UniProt Q03013 (Q03013 whole entry, looked up): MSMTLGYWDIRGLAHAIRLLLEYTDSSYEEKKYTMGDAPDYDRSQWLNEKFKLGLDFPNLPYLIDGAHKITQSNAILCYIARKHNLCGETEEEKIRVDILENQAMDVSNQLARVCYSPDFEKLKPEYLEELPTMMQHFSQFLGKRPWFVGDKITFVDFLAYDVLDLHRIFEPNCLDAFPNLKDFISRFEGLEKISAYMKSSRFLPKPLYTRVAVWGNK
inactive: [1] -0.071 | [2] -0.046 | [3] -0.121 | [4] 0.023 | entinostat -0.068 | vorinostat -0.013 | citarinostat -0.079 | silmitasertib 0.137 | [5] 0.151 | [6] 0.199 | entospletinib 0.036

HSPA8 (UniProt E9PN89)
inactive: [1] -0.317 | [2] -0.283 | [3] -0.172 | [4] -0.372 | entinostat -0.135 | vorinostat -0.057 | citarinostat -0.304 | silmitasertib 0.365 | [5] -0.102 | [6] -0.394 | entospletinib 0.099

FBXO6 (UniProt Q9NRD1)
Chain of UniProt Q9NRD1 (Q9NRD1 whole entry, looked up): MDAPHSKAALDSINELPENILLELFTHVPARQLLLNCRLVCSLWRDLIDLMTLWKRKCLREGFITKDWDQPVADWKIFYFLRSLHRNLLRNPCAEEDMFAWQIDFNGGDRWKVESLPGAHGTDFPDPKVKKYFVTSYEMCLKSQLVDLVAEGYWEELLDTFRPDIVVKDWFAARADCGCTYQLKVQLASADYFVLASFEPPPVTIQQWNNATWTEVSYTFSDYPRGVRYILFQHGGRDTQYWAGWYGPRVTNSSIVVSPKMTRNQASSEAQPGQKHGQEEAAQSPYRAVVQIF
active: [3] 0.366
inactive: [1] -0.009 | [2] 0.034 | [4] 0.028 | entinostat 0.013 | vorinostat 0.074 | citarinostat 0.075 | silmitasertib 0.012 | [5] -0.017 | [6] 0.026 | entospletinib -0.055

GALNT2 (UniProt Q10471)
inactive: [1] 0 | [2] -0.042 | [3] -0.125 | [4] 0.002 | entinostat -0.018 | vorinostat 0.033 | citarinostat 0.064 | silmitasertib -0.021 | [5] -0.034 | [6] 0.005 | entospletinib -0.041

HSD17B12 (UniProt Q53GQ0)
inactive: [1] -0.031 | [2] 0.005 | [3] -0.049 | [4] 0.066 | entinostat -0.02 | vorinostat -0.014 | citarinostat 0.14 | silmitasertib 0.037 | [5] -0.146 | [6] -0.082 | entospletinib -0.015

GAK (UniProt O14976)
inactive: [1] 1.52 | [2] 0.465 | [3] 0.145 | [4] 1.4 | entinostat -0.072 | vorinostat -0.01 | citarinostat -0.244 | silmitasertib 0.607 | [5] 0.236 | [6] 0.687 | entospletinib 0.371

HNRNPC isoform 2 (UniProt P07910)
inactive: [1] -0.032 | [2] -0.049 | [3] 0.568 | [4] -0.037 | entinostat 0.148 | vorinostat -0.041 | citarinostat -0.062 | silmitasertib 0.199 | [5] 0.104 | [6] -0.252 | entospletinib 0.274

GCLM (UniProt P48507)
inactive: [1] -0.028 | [2] 0.073 | [3] -0.088 | [4] -0.075 | entinostat 0.093 | vorinostat 0.051 | citarinostat 0.074 | silmitasertib 0.077 | [5] -0.022 | [6] -0.004 | entospletinib 0.012

GTF2E2 (UniProt P29084)
Chain of UniProt P29084 (P29084 whole entry, looked up): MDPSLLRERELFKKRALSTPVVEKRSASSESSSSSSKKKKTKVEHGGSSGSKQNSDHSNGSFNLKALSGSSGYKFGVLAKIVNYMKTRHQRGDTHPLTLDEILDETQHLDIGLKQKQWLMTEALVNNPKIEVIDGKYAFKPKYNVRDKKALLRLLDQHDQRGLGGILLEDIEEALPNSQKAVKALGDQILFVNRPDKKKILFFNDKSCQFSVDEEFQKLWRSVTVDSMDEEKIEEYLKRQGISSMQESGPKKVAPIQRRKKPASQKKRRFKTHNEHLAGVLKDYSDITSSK
inactive: [1] -0.097 | [2] -0.052 | [3] -0.048 | [4] -0.048 | entinostat 0.025 | vorinostat 0.093 | citarinostat 0.093 | silmitasertib 0.085 | [5] 0.054 | [6] -0.067 | entospletinib -0.011

GCSH (UniProt P23434)
inactive: [1] 0.027 | [2] 0.037 | [3] 0.073 | [4] 0.027 | entinostat -0.049 | vorinostat 0.057 | citarinostat 0.022 | silmitasertib 0.193 | [5] -0.144 | [6] -0.04 | entospletinib 0.037

GPAT4 (UniProt Q86UL3)
inactive: [1] -0.031 | [2] 0.002 | [3] -0.012 | [4] -0.028 | entinostat -0.107 | vorinostat -0.017 | citarinostat 0.004 | silmitasertib -0.005 | [5] -0.077 | [6] -0.068 | entospletinib 0.055

GLRX3 (UniProt O76003)
Chain of UniProt O76003 (O76003 whole entry, looked up): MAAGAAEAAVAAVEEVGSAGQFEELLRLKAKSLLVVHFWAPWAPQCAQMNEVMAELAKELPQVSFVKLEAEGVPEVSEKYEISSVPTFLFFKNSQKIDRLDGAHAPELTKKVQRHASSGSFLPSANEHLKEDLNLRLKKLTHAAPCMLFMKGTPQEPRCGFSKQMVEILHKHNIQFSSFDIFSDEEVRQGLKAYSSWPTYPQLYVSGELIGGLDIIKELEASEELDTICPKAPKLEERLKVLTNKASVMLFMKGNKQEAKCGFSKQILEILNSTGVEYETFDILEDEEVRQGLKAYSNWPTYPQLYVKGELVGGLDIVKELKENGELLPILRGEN
inactive: [1] 0 | [2] -0.057 | [3] -0.066 | [4] -0.042 | entinostat 0.022 | vorinostat -0.013 | citarinostat 0.014 | silmitasertib 0.034 | [5] -0.094 | [6] -0.024 | entospletinib 0.001

GAGE12F (UniProt P0CL80)
inactive: [1] 0.029 | [2] -0.013 | [3] 0.083 | [4] -0.059 | entinostat 0.031 | vorinostat 0.024 | citarinostat 0 | silmitasertib 0.01 | [5] 0.021 | [6] -0.08 | entospletinib 0.031

GUSB (UniProt P08236)
Chain of UniProt P08236 (P08236 whole entry, looked up): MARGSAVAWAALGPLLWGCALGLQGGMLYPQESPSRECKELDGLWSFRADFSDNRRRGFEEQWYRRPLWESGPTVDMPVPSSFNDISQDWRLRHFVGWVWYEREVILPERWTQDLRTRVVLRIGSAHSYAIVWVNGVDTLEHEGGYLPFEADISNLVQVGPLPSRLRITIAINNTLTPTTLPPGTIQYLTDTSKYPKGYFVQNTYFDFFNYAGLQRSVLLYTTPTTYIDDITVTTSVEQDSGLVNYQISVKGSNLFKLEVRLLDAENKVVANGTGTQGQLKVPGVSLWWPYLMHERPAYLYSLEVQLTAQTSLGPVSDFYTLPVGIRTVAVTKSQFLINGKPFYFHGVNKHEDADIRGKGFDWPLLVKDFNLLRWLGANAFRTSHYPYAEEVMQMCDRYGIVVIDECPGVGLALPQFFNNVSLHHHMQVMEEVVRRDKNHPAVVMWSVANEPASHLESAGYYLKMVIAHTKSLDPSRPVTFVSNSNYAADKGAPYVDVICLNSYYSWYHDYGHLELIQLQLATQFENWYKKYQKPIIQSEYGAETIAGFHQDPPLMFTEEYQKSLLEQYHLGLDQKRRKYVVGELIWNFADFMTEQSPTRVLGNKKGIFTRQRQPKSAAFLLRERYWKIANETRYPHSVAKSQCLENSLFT
inactive: [1] -0.044 | [2] 0.029 | [3] 0.047 | [4] 0.067 | entinostat -0.066 | vorinostat 0.049 | citarinostat 0.148 | silmitasertib -0.011 | [5] 0.057 | [6] -0.059 | entospletinib 0.11

GATD1 (UniProt Q8NB37)
active: [5] -0.673
inactive: [1] 0.012 | [2] 0.028 | [3] -0.037 | [4] -0.013 | entinostat -0.084 | vorinostat -0.018 | citarinostat -0.031 | silmitasertib -0.025 | [6] -0.031 | entospletinib -0.021

HNRNPH2 (UniProt P55795)
Chain of UniProt P55795 (P55795 whole entry, looked up): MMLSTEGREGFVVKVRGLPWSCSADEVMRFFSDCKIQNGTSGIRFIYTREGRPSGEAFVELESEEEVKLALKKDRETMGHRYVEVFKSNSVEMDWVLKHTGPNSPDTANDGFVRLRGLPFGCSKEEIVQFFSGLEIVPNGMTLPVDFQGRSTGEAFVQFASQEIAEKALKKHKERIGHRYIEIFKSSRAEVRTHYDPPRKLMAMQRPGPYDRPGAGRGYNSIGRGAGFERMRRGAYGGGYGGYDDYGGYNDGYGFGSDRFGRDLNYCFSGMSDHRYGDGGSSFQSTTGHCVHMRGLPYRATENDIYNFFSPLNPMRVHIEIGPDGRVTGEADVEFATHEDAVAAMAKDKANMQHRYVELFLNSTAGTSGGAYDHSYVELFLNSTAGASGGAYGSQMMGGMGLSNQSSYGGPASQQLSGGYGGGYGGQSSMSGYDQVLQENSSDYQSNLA
inactive: [1] -0.073 | [2] -0.03 | [3] -0.124 | [4] -0.077 | entinostat 0.016 | vorinostat 0.114 | citarinostat 0.06 | silmitasertib 0.031 | [5] -0.007 | [6] -0.086 | entospletinib 0.009

HOOK3 (UniProt Q86VS8)
Chain of UniProt Q86VS8 (Q86VS8 whole entry, looked up): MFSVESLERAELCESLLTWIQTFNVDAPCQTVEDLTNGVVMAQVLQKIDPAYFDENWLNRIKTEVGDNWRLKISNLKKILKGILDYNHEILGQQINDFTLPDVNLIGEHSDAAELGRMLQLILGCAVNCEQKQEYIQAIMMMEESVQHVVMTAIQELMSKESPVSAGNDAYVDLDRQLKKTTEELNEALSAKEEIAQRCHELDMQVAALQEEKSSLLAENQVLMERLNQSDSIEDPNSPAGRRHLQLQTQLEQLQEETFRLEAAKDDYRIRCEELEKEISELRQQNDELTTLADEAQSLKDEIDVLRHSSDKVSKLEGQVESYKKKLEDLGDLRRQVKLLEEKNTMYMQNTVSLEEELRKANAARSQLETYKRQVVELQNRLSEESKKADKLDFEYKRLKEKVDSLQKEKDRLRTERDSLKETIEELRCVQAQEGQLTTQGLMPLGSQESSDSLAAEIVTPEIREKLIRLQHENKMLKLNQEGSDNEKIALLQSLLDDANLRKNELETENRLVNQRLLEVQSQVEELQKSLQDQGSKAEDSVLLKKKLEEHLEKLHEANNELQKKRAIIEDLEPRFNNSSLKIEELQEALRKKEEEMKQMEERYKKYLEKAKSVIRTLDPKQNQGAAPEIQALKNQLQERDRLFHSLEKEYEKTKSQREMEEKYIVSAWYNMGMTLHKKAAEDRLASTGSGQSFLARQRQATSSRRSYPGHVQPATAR
inactive: [1] 0.05 | [2] -0.077 | [3] -0.079 | [4] -0.081 | entinostat 0.063 | vorinostat 0.056 | citarinostat -0.022 | silmitasertib 0.101 | [5] -0.049 | [6] -0.05 | entospletinib 0.025

GDPD1 (UniProt Q8N9F7)
Chain of UniProt Q8N9F7 (Q8N9F7 whole entry, looked up): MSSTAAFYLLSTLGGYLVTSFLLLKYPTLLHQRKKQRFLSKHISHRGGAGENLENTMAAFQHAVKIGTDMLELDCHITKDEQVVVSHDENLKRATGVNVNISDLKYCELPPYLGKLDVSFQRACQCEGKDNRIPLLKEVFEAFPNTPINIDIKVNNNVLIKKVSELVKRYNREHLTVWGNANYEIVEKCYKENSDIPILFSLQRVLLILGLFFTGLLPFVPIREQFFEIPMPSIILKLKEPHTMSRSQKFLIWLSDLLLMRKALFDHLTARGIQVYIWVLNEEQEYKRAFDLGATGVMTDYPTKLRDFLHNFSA
inactive: [1] -0.024 | [2] 0.144 | [3] 0.067 | [4] 0.003 | entinostat -0.011 | vorinostat -0.141 | citarinostat 0.051 | silmitasertib -0.039 | [5] 0.096 | [6] -0.038 | entospletinib 0.04

FBXO7 (UniProt Q9Y3I1)
Chain of UniProt Q9Y3I1 (Q9Y3I1 whole entry, looked up): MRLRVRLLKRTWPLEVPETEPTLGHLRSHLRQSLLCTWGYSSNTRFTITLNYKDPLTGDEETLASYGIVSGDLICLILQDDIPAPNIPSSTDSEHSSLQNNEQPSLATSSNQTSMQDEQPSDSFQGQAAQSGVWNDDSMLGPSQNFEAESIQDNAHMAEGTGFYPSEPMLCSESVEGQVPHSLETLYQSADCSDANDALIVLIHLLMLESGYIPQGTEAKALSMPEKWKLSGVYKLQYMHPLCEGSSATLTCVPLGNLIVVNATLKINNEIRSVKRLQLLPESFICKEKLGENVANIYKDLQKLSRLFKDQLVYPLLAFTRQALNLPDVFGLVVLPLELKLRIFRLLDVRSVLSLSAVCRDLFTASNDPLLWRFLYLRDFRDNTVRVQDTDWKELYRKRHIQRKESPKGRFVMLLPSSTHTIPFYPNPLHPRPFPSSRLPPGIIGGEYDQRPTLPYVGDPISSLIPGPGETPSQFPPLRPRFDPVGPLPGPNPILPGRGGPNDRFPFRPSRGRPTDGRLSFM
inactive: [1] 0.061 | [2] -0.052 | [3] -0.077 | [4] -0.044 | entinostat 0.038 | vorinostat 0.097 | citarinostat 0.013 | silmitasertib 0.031 | [5] -0.026 | [6] -0.052 | entospletinib -0.009
